From PubChem
LASV entry inh: Lassa virus entry inhibition | Lassa virus pseudotype entry inhibition, cell reporter | AID 540256 | actives 1.2% (n = 300,000) | Potency, µM (top dose mostly 37.9 µM), for inactives: at the top dose activity change, negative = inhibition, most hits filed as inhibitors; calls by dose curve; tested in HEK293 cells; further: potency means the concentration at half of the fitted maximal effect; on the % scale 0 is the no-effect control and ±100 the full control effect; nearly all actives have a fitted effect of over 50% in size
Shiga toxin inh: Shiga toxin inhibition | inhibition, % at 38.7 µM | Vero cells, Shiga toxin protein synthesis inhibition reporter | actives 9.2% (n = 290,000); in the data active means inhibition mostly above about 28%, no sharp cut-off; inactive means mostly below about 43%; further: 0% is about no effect
Pf growth 48h: inhibits P. falciparum growth in the first generation, 48 h; AID 504832; P. falciparum luciferase growth in erythrocytes, 48 h; actives 5.9% (n = 310,000); Potency, µM (doses to about 28.7 µM), inactives show top-dose activity change, negative = inhibition, most hits filed as inhibitors; further: potency means the concentration at half of the fitted maximal effect; on the % scale 0 is the no-effect control and ±100 the full control effect
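Luciferase-expressing P. falciparum in infected erythrocytes (2% hematocrit, 0.1% parasitemia final) in RPMI 1640/0.5% Albumax were exposed to compound for 48 hours at 37 C, 5% CO2; growth read as luminescence.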
CHX counter: affects cycloheximide protein synthesis inhibition readout, counter-screen; cell reporter, cycloheximide protein synthesis inhibition counterscreen; AID 2314; actives 12% (n = 300,000); max response, %; in the data active means max response mostly above about 13%, no sharp cut-off; inactive means mostly below about 14%; further: read at 38.3 µM for the half of the compounds with a filed dose; 0% is about no effect
Pf growth 96h: P. falciparum growth inhibition at 96 hours; P. falciparum luciferase reporter growth, 96 h; actives 6.9% (n = 320,000); Potency, µM (series often up to 28.7 µM), without a hit: at the highest dose activity change, negative = inhibition, usual class: inhibitors; further: potency means the concentration at half of the fitted maximal effect; on the % scale 0 is the no-effect control and ±100 the full control effect
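Cell-based qHTS: luciferase-tagged P. falciparum in erythrocytes (2% hematocrit, 0.05% parasitemia final) incubated with compounds for 96 hours, 37 C, 5% CO2; luciferase detection reagent then added and luminescence measured.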
Marburg entry inh: inhibitors of Marburg virus binding or cell entry; Marburg virus pseudotyped entry inhibition, cell reporter; Potency, µM (doses to about 37.8 µM), without a hit: at the highest dose activity change, negative = inhibition, hits mostly inhibitors; actives 1.8% (n = 300,000); calls by dose curve; tested in HEK293 cells; further: potency means the concentration at half of the fitted maximal effect; on the % scale 0 is the no-effect control and ±100 the full control effect
Numbers without * were called inactive; i = inactive; ? = inconclusive; . = not tested or not shown; + = active, no number; [ ] = remark or other dose. An excerpt weighted towards active compounds, which were near 19% of everything screened. Unless noted, the call rests on the fitted dose curve; in most records, active means well fitted inhibition curve with a large enough effect; inconclusive means small, poorly fitted or top-dose-only effect, or another doubt; inactive means no such curve, though single readings can be large or run the other way.

SMILES | LASV entry inh | Shiga toxin inh | Pf growth 48h | CHX counter | Pf growth 96h | Marburg entry inh
CCCOc1ccc2c(c1)C(=NN=C(N)N)c1cc(OCCC)ccc1-2 | ? | -6 | 0.66µM* | -4 | 5% | ?
c1ccc(CCCNc2ncnc3nc[nH]c23)cc1 | 3% | 37 | 18% | 27* | ? | 7%
COc1ccc2cc1Oc1ccc(cc1)C[C@H]1c3cc(c(OC)cc3CCN1C)Oc1c(OC)c(OC)cc3c1[C@@H](C2)N(C)CC3 | . | . | 2.3µM* | . | 1.5µM* | .
Cc1ccc(-c2nc(CS(=O)CC(=O)NCCN3CCOCC3)c(C)o2)cc1 (centres undefined) | . | 5 | . | -4 | 56% | .
Cc1ccc(Nc2nc3ccccc3[nH]2)nc1 | ? | 53* | 3.3µM* | 26* | ? | ?
CCCN1CCC(Oc2cccc(C(=O)NCCc3ccccc3)c2)CC1 | 15% | 72* | ? | 56* | 0% | ?
COc1cc(Cl)c(NC(=O)CCS(=O)(=O)c2ccc3c(c2)NC(=O)CO3)c(OC)c1 | 17%[46.1 µM] | . | . | . | . | .
CCCN1CCN(C(=O)c2cc3c(s2)-c2ccccc2S(=O)(=O)C3)CC1 | . | 55 | . | 13 | 34% | -9%
Cc1c(C(=O)NCc2cccc(Cl)c2)sc2ncnc(N(C)C3CCCCC3)c12 | -4%[46.1 µM] | . | . | . | . | .
COc1ccc(NC(=O)OC(CN2CCCCC2)C(F)(F)F)cc1 (centres undefined) | 10% | 21 | 31% | 21* | 40% | 3%
CC(C)CC(NC(=O)C(NC(=O)OC(C)(C)C)C(C)C)C(=O)NC(CCC(=O)OCc1ccccc1)C(N)=O (centres undefined) | ? | 18 | 1.9µM* | -1 | ? | -17%
O=C(Nc1cccnc1)c1cc(-c2ccc(F)cc2)on1 | . | 92* | 414% | 53* | ? | .
CCC(Oc1ccc(F)cc1)C(=O)Nc1cc(-c2ccc(C)cc2)no1 (centres undefined) | 4%[46.1 µM] | . | . | . | . | -11%[46.1 µM]
CCCn1c(N)c(C(=O)CN(C)CC(=O)Nc2cc(C)ccc2C)c(=O)[nH]c1=O | -25% | . | 5% | . | 15% | -7%
CC(C)OC(=O)c1ccc(NC(=O)Cn2c(-c3nonc3N)nc3ccccc32)cc1 | -15% | -5 | 10µM* | -2 | 8.3µM* | -19%
COC(=O)c1cccc(-n2sc3ccccc3c2=O)c1 | . | . | ? | . | 14% | .
CC(=O)c1ccc(N(C(=O)Cn2nnc(-c3ccccc3)n2)C(C(=O)NC2CCCCC2)c2ccccn2)cc1 (centres undefined) | 0% | -1 | -20% | -8 | 9.3µM* | 9%
NCCN1CCN(CCN)CC1 | 1% | -2 | 5% | -1 | 7% | 2%
COCCNC(=O)c1c[nH]c2ccc(S(=O)(=O)N(C)c3ccc(C)c(C)c3)cc2c1=O | -11% | 43 | . | 22* | ? | ?
COC(=O)c1sccc1NC(=O)c1ccc(C)o1 | 0% | -4 | ? | 5 | ? | 4%
O=C(c1cc(COc2ccc(F)c(F)c2)on1)N1CCN(C2CCCCC2)C(=O)C1 | . | 59 | ? | 31* | -15% | .
CCCNC(=O)C1CC(c2ccc(C(F)(F)F)cc2)=NO1 (centres undefined) | . | 51 | 64% | 21 | 69% | .
O=C(Nc1ccccc1N1CCOCC1)c1ccc(Br)o1 | -10% | -17 | 6% | 10 | ? | -5%
COC(=O)[C@@H](NC(=O)NC(C)CCc1ccccc1)C(C)C (some centres undefined) | 8% | -4 | 0% | 2 | -7%[5.75 µM] | 1%
O=C(NCc1ccccc1Cl)C1CCCN(c2nc3ccsc3c(=O)s2)C1 (centres undefined) | . | -10 | 256% | -1 | i | .
SMILES | LASV entry inh | Shiga toxin inh | Pf growth 48h | CHX counter | Pf growth 96h | Marburg entry inh
O=C(N/N=C/c1c[nH]c2ccccc12)c1cccc(O)c1 | . | 70* | 36% | 26* | 288% | .
CCOc1cc(CNC2CCCC2)cc(Cl)c1OCc1ccccc1 | ? | -17 | 13µM* | -3 | ? | ?
CCN1C(=O)[C@@H]2[C@H]3[C@H](O)[C@H](O)CC(=NO[C@H](C)c4cn([C@@H]5COC[C@@H]5O)nn4)[C@@H]3CC[C@H]2C1=O | . | . | . | . | . | -32%[14.2 µM]
COc1cccc(NC(=O)C2CSC3(C)CCC(=O)N23)c1 (centres undefined) | -6% | . | -6% | . | ? | 3%
CN(C)c1ccc(C(=O)OCC(=O)NC2CCCCCC2)cc1 | ? | -11 | 4% | 0 | 10% | ?
Cc1cccc(NC(=O)COc2cccc3c2CCN(C)C3=O)c1C | 4% | -19 | ? | -2 | ? | -6%[46.1 µM]
O=[N+]([O-])c1ccccc1N/N=C/c1cc2ccccc2nc1Cl | 45%[14.3 µM] | + | 91% | 38 | . | ?
CC(NC(=O)c1ccc(OC2CCN(S(=O)(=O)N(C)C)CC2)cc1)C1CC1 (centres undefined) | -1% | 3 | -14% | 20* | -50% | ?
CC(Cc1ccccn1)NC(=O)c1ccc(OC2CCN(CCc3ccccc3)CC2)cc1 (centres undefined) | 2% | 47* | 12µM* | 29* | 13% | ?
Cc1cc(C)cc(SCc2noc(C(=O)NCC3CCCO3)c2C(=O)O)c1 (centres undefined) | . | -3 | 31% | -5 | 83% | .
CCCCNC(=O)Cn1c(=O)oc2cc(S(=O)(=O)N3CC(C)CC(C)C3)ccc21 (centres undefined) | . | -18 | . | -4 | 6.6µM* | .
Cc1ccc2c(C)nc(Nc3nc(CSc4nnnn4-c4ccccc4)cc(=O)[nH]3)nc2c1 | ? | -10 | 2.3µM* | 4 | . | -2%
COc1ccc(Nc2nc(N3CCCC3)c3ccccc3n2)cc1 | ? | 23 | 3.3µM* | 1 | 222% | 1.6µM*
O=c1c2oc3ccccc3c2n(Cc2cccc(Cl)c2)c(=O)n1Cc1ccc2c(c1)OCO2 | 9%[46.1 µM] | . | . | . | . | .
NC(=Nc1ccccc1)NN=Cc1c[nH]c2ccccc12 | -20% | . | . | . | . | ?
Fc1ccc(Nc2nc(SCc3cccc(Cl)c3)nc3ccccc23)cc1 | 21%[46.1 µM] | . | . | . | . | .
O=C(c1ccc2nc(N3CCOCC3)sc2c1)N1CCCC1 | . | 8 | 17% | 9 | -19% | .
CCOC(=O)c1cc(C)n(Cc2ccc(OCC)c(OC)c2)c1C | -18% | 17 | 1.7µM* | 8 | . | -24%
O=C(c1ccc(OC2CCN(CCc3ccccc3)CC2)cc1)N1CCCC1 | -24% | -3 | -21% | -1 | ? | ?
O=C(c1ccco1)N(Cc1ccccc1)c1cccc([N+](=O)[O-])c1 | 3% | 5 | ? | 10 | 6.6µM* | 1%[46.1 µM]
CN(C(=O)COC(=O)C(Cc1ccccc1)NC(=O)c1ccccc1)c1ccccc1 (centres undefined) | 6% | -12 | 13% | -4 | 2% | 9%
